Data as given in PubChem BioAssay (Tox21).
Results filed as inconclusive are left out. Calls of active or inactive are those of the source. Unless noted, calls follow the shape of the full dose curve.

Experiments:
[1] = qHTS assay to identify small molecule agonists of the vitamin D receptor (VDR) signaling pathway - cell viability counter screen (AID 743224; active = well fitted curve in the direction sought with a large enough effect in the repeat runs; an effect the other way counts as inactive or inconclusive; also: series mostly up to about 63 µM; % is scaled to controls: 0 for no effect and ±100 for the full control effect; nearly all actives have a fitted effect of over 50% in size)
Procedure, shortened: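 Counter screen for cytotoxicity: VDR-bla cells at 2,000 cells/well, 16 h compound exposure, then CellTiter-Glo luminescence after the beta-lactamase measurement.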

[2] = qHTS assay to identify small molecule antagonists of the vitamin D receptor (VDR) signaling pathway - cell viability counter screen (AID 743225; active = well fitted curve in the direction sought with a large enough effect in the repeat runs; an effect the other way counts as inactive or inconclusive; also: % is scaled to controls: 0 for no effect and ±100 for the full control effect; nearly all actives have a fitted effect of over 50% in size)
Procedure, shortened: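 HEK293T VDR-bla; cpd + 1a,25-(OH)2D3 3 nM final, 16 h 37C/5% CO2; B/G FRET substrate 2 h RT; then CellTiter-Glo 30 min RT, luminescence.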

[3] = qHTS assay to identify small molecule agonists of the NFkB signaling pathway - cell viability counter screen (AID 1159515); also: series mostly up to about 61 µM; % is scaled to controls: 0 for no effect and ±100 for the full control effect; nearly all actives have a fitted effect of over 55% in size
Procedure, shortened: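 Counter screen run alongside the NFkB-bla agonist assay: ME-180 reporter cells exposed to compounds for 5 hr, then lysed with CellTiter-Glo in the same wells. Luminescence, read after 30 min, reflects viable cells.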

[4] = qHTS assay to identify small molecule agonists of the endoplasmic reticulum stress response signaling pathway (AID 1159516; active = well fitted activation curve with a large enough effect in the signal ratio in the repeat runs, not every such curve was filed as active; the % refers to the signal ratio; also: potency is read from the fitted curve at half-maximal effect; as to activation: % is scaled to controls: 0 for no effect and ±100 for the full control effect)
Procedure, shortened: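 For this screen, HeLa cells stably carrying beta-lactamase under the ER stress response element received test compounds, positive controls or DMSO for 5 hr at 37 C; B/G FRET substrate was then added and dual-wavelength emission recorded.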

[5] = qHTS assay to identify small molecule agonists of the endoplasmic reticulum stress response signaling pathway - cell viability counter screen (AID 1159517); also: series mostly up to about 61 µM; % is scaled to controls: 0 for no effect and ±100 for the full control effect; nearly all actives have a fitted effect of over 50% in size
Procedure, shortened: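 Cpd-treated ESRE-bla HeLa (5 hr, 37 C) → LiveBLAzer 2 hr RT → CellTiter-Glo 30 min RT → luminescence.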

[6] = qHTS assay to identify small molecule antagonists of the retinoid-related orphan receptor gamma (ROR-gamma) signaling pathway - cell viability counter screen (AID 1159520; active = well fitted curve in the direction sought with a large enough effect in the repeat runs; an effect the other way counts as inactive or inconclusive; also: % is scaled to controls: 0 for no effect and ±100 for the full control effect; nearly all actives have a fitted effect of over 50% in size)
Procedure, shortened: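 Tet-on ROR gamma CHO cells (1,000/well) were plated 4 hr, given compounds in DMSO for 2 hr at 37 C, then induced with 1 uM final doxycycline for 16 hr. Viability was read as ATP by CellTiter-Glo luminescence after 30 min.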

[7] = qHTS assay to identify small molecule agonists of the AP-1 signaling pathway - cell viability counter screen (AID 1159525); also: nearly all actives have a fitted effect of over 55% in size
Procedure, shortened: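 Each titration point was normalised to DMSO and tetra n-octyl ammonium bromide controls. The read was Cell Titer Glo luminescence after 30 min at RT, following 5 h compound exposure of ME-180 AP-1-bla cells at 37 °C.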

[8] = qHTS assay to identify small molecule agonists of the AP-1 signaling pathway (AID 1159526); also: % is scaled to controls: 0 for no effect and ±100 for the full control effect
[9] = target: Retinoic acid receptor RXR-alpha (Homo sapiens) (UniProt P19793); experiment: qHTS assay to identify small molecule agonists of the RXR signaling pathway (AID 1159527); also: nearly all actives have a fitted effect of over 35% in size; also: potency is read from the fitted curve at half-maximal effect; as to activation: % is scaled to controls: 0 for no effect and ±100 for the full control effect
Procedure, shortened: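 Cells plated at 2,000/well, rested 5 hr at 37 C, pin-dosed with DMSO compound solutions, incubated 16 hr, then loaded with B/G FRET substrate for 2 hr at RT before dual-emission fluorescence reading.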

[10] = target: Nuclear receptor ROR-gamma (Homo sapiens) (UniProt P51449); experiment: qHTS assay to identify small molecule antagonists of the retinoid-related orphan receptor gamma (ROR-gamma) signaling pathway (AID 1159521; active = well fitted curve in the direction sought with a large enough effect in the repeat runs; an effect the other way counts as inactive or inconclusive)
Procedure, shortened: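 Cells were plated, rested 4 h at 37 C, exposed to compounds for 2 h, then given 1 uM final doxycycline hyclate to induce RORγ expression. After 16 h, ONE-Glo luminescence from the ROR response element reporter was measured.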

Chain of Retinoic acid receptor RXR-alpha (Homo sapiens) (P19793 whole entry, looked up): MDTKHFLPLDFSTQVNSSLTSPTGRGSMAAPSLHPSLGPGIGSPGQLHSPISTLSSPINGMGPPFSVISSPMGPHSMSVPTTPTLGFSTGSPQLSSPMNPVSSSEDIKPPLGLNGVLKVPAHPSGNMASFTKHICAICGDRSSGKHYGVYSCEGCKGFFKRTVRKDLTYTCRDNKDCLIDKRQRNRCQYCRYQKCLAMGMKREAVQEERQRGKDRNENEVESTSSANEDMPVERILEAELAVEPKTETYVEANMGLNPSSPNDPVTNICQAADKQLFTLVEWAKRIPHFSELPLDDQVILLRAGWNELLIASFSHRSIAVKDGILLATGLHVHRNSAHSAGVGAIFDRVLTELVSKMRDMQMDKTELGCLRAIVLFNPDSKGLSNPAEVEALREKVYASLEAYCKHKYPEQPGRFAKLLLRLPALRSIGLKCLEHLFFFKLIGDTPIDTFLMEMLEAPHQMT

NCC(=O)O
inactive: Potency [1] | Potency [2] | Potency [3] | Potency [4] | Potency [5] | activity, negative = cytotoxicity [6] -1.28% [at 19 µM] | viability change, negative = cytotoxic [7] -1.65% [at 15.8 µM] | activation [8] -0.769% [at 15.8 µM] | activation [9] -2.92% [at 15.8 µM]

COc1cc(Cl)c(OC)cc1N
inactive: Potency [1] | Potency [2] | Potency [3] | Potency [4] | Potency [5] | Potency [6] | Potency [7] | Potency [8] | Potency [9]

Nc1cc(C(=O)O)c(O)c(S(=O)(=O)O)c1
inactive: Potency [1] | Potency [2] | Potency [3] | Potency [4] | Potency [5] | Potency [6] | Potency [7] | Potency [8] | Potency [9]

C=C1[C@H]2CC[C@@H]3[C@H]2C(C)(C)CCC[C@]13C
inactive: Potency [1] | Potency [2] | Potency [3] | Potency [4] | Potency [5] | Potency [6] | Potency [7] | Potency [8] | Potency [9]

CCCCC(CC)COC(=O)CCCCCCCCC(=O)OCC(CC)CCCC (configuration not stated)
inactive: Potency [1] | Potency [2] | Potency [3] | Potency [4] | Potency [5] | Potency [6] | Potency [7] | Potency [8] | Potency [9]

O=[N+]([O-])c1ccc2[nH]ncc2c1
inactive: Potency [1] | Potency [2] | Potency [3] | Potency [4] | Potency [5] | Potency [6] | Potency [7] | Potency [8] | Potency [9]

CCOCC(O)COc1ccc(NC(=O)CC[S+](C)C)cc1 (configuration not stated)
inactive: Potency [1] | Potency [2] | Potency [3] | Potency [4] | Potency [5] | Potency [6] | Potency [7] | Potency [8] | Potency [9]

CC1CCC(=O)C1=O (configuration not stated)
inactive: Potency [3] | Potency [4] | Potency [5] | Potency [6] | Potency [7] | Potency [8] | Potency [9]

Nc1cccc([N+](=O)[O-])c1
inactive: Potency [1] | Potency [2] | Potency [3] | Potency [4] | Potency [5] | Potency [6] | Potency [7] | Potency [8] | Potency [9]

C=CC1CC2C=CC1C2 (configuration not stated)
inactive: Potency [1] | Potency [2] | Potency [3] | Potency [4] | Potency [5] | Potency [6] | Potency [7] | Potency [8] | Potency [9]

CCn1cc(C(=O)O)c(=O)c2cnc(N3CCNCC3)nc21
inactive: Potency [1] | Potency [2] | Potency [3] | Potency [4] | Potency [5] | Potency [6] | Potency [7] | Potency [8] | Potency [9]

Nc1ccc([N+](=O)[O-])c(C(F)(F)F)c1
inactive: Potency [1] | Potency [2] | Potency [3] | Potency [4] | Potency [5] | Potency [6] | Potency [7] | Potency [8] | Potency [9]

O=C(O)C(S)C(S)C(=O)O (configuration not stated)
inactive: Potency [1] | Potency [2] | Potency [3] | Potency [4] | Potency [5] | Potency [6] | Potency [7] | Potency [8] | Potency [9]

O=C(OCCc1ccccc1)c1ccccc1
inactive: Potency [1] | Potency [2] | Potency [3] | Potency [4] | Potency [5] | Potency [6] | Potency [10]

OC(CN1CCC(Cc2ccc(F)cc2)CC1)c1ccc(Cl)cc1 (configuration not stated)
inactive: Potency [3] | Potency [4] | Potency [5] | Potency [6] | Potency [7]

CCCCC1=NC2(CCCC2)C(=O)N1Cc1ccc(-c2ccccc2-c2nn[nH]n2)cc1
inactive: Potency [2] | Potency [3] | Potency [4] | Potency [5] | Potency [6] | Potency [7] | Potency [8] | Potency [9]

CCOC(=O)COC(=O)c1cc(Oc2ccc(C(F)(F)F)cc2Cl)ccc1[N+](=O)[O-]
inactive: Potency [1] | Potency [2] | Potency [3] | Potency [4] | Potency [5] | Potency [6] | Potency [7] | Potency [8]
active: Potency [9] 24.5 µM

CCCCCCCC/C=C\CCCCCCCC(=O)OCC
inactive: Potency [1] | Potency [2] | Potency [3] | Potency [4] | Potency [5] | Potency [6] | Potency [7] | Potency [8]

O=S(=O)(Oc1ccc(Cl)cc1)c1ccccc1
inactive: Potency [1] | Potency [2] | Potency [3] | Potency [4] | Potency [5] | Potency [6] | Potency [7] | Potency [8]

C=CCOC(=O)CCC1CCCCC1
inactive: Potency [1] | Potency [2] | Potency [3] | Potency [4] | Potency [5] | Potency [6] | Potency [7] | Potency [8]

Brc1c2ccccc2c(Br)c2ccccc12
inactive: activity change, negative = cytotoxicity [1] 13.8% [at 5.95 µM] | viability change, negative = cytotoxic [2] -26.5% [at 6.95 µM] | activity, negative = cytotoxic [3] -0.607% [at 6.95 µM] | activity change, negative = cytotoxicity [5] -1.22% [at 6.95 µM] | activity, negative = cytotoxicity [6] 12% [at 8.39 µM] | viability change, negative = cytotoxic [7] 0.0847% [at 6.97 µM] | activation [8] -11.4% [at 6.97 µM]
active: Potency [4] 0.882 µM

CCOc1ccc(N=Nc2ccc(/C=C/c3ccc(N=Nc4ccc(OCC)cc4)cc3S(=O)(=O)O)c(S(=O)(=O)O)c2)cc1
inactive: Potency [1] | Potency [2] | Potency [3] | Potency [4] | Potency [5] | Potency [6] | Potency [7] | Potency [8]

Brc1c2ccccc2cc2ccccc12
active: Potency [4] 49.5 µM
inactive: Potency [1] | Potency [2] | Potency [3] | Potency [5] | Potency [6] | Potency [7] | Potency [8] | Potency [9]

CC(C)(CO)[N+](=O)[O-]
inactive: Potency [1] | Potency [2] | Potency [3] | Potency [4] | Potency [5] | Potency [6] | Potency [7] | Potency [8] | Potency [9]
